Compound activity: PubChem BioAssay, Sanford-Burnham Center for Chemical Genomics
KKLEB tox: reduces viability of KKLEB cystic fibrosis airway cells; KKLEB CF airway cells viability, ATPlite luminescence, overnight; active compounds read low; cells stimulated with P. aeruginosa culture filtrate; activity change (cytotoxicity), % at 5 µM; 360,000 tested, 0.36% active; AID 602141;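 active means corrected activity change at or below -50% at 5 µM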
CF NFkB inh: cystic fibrosis NF-kB activation inhibition. KKLEB NF-kB-GFP reporter, PAF-induced, GFP fluorescence overnight. inhibition, % at 5 µM. 360,000 tested, 0.86% active;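 active means at least 50% inhibition at 5 µM, scaled per plate between neutral and stimulator controls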;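 further: PAF is a Pseudomonas aeruginosa culture filtrate used as stimulus; plate controls were PAF-stimulated DMSO wells for no effect and unstimulated DMSO wells for full effect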
TROY signal inh: inhibitors of TROY-dependent NF-kB signaling; Q293 LMP1-TROYcd NF-kB luciferase reporter, 4 h; inhibition, % at 10 µM; 360,000 tested, 0.98% active;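 active means compounds whose plate-normalised and pattern-corrected inhibition of the luciferase reporter signal at the single screening dose is 50% or more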
HIF-2a block: HIF-2a inhibition; 786-0 RCC cells HIF-2a reporter, luciferase luminescence, overnight; inhibition, % at 18.8 µM; 360,000 tested, 0.72% active;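 active means inhibition of the luminescence signal of 40% or more relative to plate controls, in a single-dose primary screen at 18.75 µM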
TWEAK Fn14 block: inhibitors of TWEAK-Fn14 interaction signaling; inhibition, % at 10 µM; TWEAK-stimulated Fn14 reporter cells, luciferase luminescence, 8 h; 360,000 tested, 2% active; in the data active means inhibition above about 50%
Peg3 promoter: reduces Peg3 promoter-driven luciferase expression in HeLa | inhibition, % at 20 µM | 360,000 tested, 1.7% active | HeLa PEG-Prom luciferase reporter, luminescence, overnight;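 active means inhibition of at least 50% at 20 µM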
CF NFkB conf: confirmation of cystic fibrosis induced NF-kB inhibitors; shares compounds with CF NFkB inh; KKLEB CF airway cells, PAF-induced NF-kB-GFP fluorescence, overnight; inhibition, % at 5 µM; 1,300 tested, 64% active; AID 602472; in the data active means inhibition above about 40%;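 further: stimulus PAF is a Pseudomonas aeruginosa filtrate and not platelet activating factor; plate controls were DMSO wells with stimulus for no effect and unstimulated DMSO wells for full effect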
* = called active by the depositor; . = not tested or not shown; ! = not active in a repeat. Compounds with a hit are over-represented: about 4% of the library has one in this group of screens.

SMILES	KKLEB tox	CF NFkB inh	TROY signal inh	HIF-2a block	TWEAK Fn14 block	Peg3 promoter	CF NFkB conf
C[C@H](NC(=O)c1nc[nH]c1C(=O)N1CCN(C(=O)OC(C)(C)C)CC1)C(=O)OC(C)(C)C	6.4	-9.2	-10.1	-4.9	-8.6	-24.3	.
C[C@@H]1CC=C[C@H]2[C@H]1C(=O)N(Cc1ccccc1)[C@H]2c1cccc([N+](=O)[O-])c1	-21.4	56.2*	6.2	13.3	-1.8	17.9	16.4
COC(=O)N1C(=O)[C@@](Cc2ccccc2)(c2ccccc2)N1C(=O)OC	-9.8	56.6*	-4.2	6.7	35.2	24.8	54.6*
O=C(CCc1ccccc1)NC(=S)Nc1cccc(C(=O)O)c1	11.8	-12.7	-79.3	-7.6	-0.8	-53.8	.
Cc1ccc(-c2nnc(SCC(=O)N3CCCC3)o2)cc1C	-10.2	7.0	-69.0	-218.8	0.5	-214.5	.
C=CCN(c1ccccc1OC)S(=O)(=O)c1cccc(C(=O)OCC(=O)N2CCOCC2)c1	-5.5	-27.8	-5.4	0.4	-0.4	8.5	.
CCC(=O)/C=C1/Sc2ccccc2N1CC	12.7	1.8	-7.0	-7.4	15.9	-6.6	.
CCCSc1nc(C)c2cc(C)cc(C)c2n1	-0.2	-1.5	-7.5	8.6	12.7	-9.3	.
Cc1ccc(NS(=O)(=O)c2ccc3c(c2)NC(=O)CCS3)c(C)c1	21.7	7.0	5.6	9.9	-7.5	35.0	.
O=C(NCc1ccc(F)cc1)C(c1ccccc1)N(C(=O)c1csnn1)c1ccccc1 (configuration not stated)	3.1	61.0*	10.5	23.9	22.4	40.2	16.7
CC(=O)c1ccc(Sc2nnnn2-c2ccccc2)c([N+](=O)[O-])c1	-32.0	76.3*	37.4	12.6	97.7*	38.2	28.4
O=C(C=Cc1ccccc1O)c1ccccc1O	-44.9	71.3*	7.8	-4.8	61.5*	19.0	12.8
COc1cc(NC(=O)c2csc(-c3ccncc3)n2)cc(C(=O)Nc2cccc(C(F)(F)F)c2)c1	11.1	56.9*!	15.1	-18.7	21.7	49.9	71.1*
C[C@@]12CCC=C[C@H]1[C@H](c1ccc3ccccc3c1)N(Cc1ccccc1)C2=O	-24.7	45.4	24.6	26.0	12.3	25.9	.
COC(=O)N1C(=O)[C@@](c2ccccc2)(C2CCCCC2)N1C(=O)OC	-24.2	66.2*	49.4	24.1	73.5*	83.7*	48.7*
COc1ccc(OC)c(S(=O)(=O)Nc2cccc3ccccc23)c1	3.9	-25.9	-13.1	21.2	19.1	18.8	.
O=C(Nc1ccccc1)Nc1nnc(CSCc2ccccc2Cl)s1	1.8	13.0	48.5	-0.9	35.1	33.2	.
COc1ccc([C@H]2CC(=O)C=C(c3ccc(OC)c(OC)c3)C2)cc1	-17.2	56.7*	-15.1	-62.4	-10.4	-49.9	35.8
Cc1noc(C)c1COC(=O)c1cc2c(C)nn(-c3ccc(F)cc3)c2s1	-31.2	51.0*	-3.9	21.4	0.1	13.7	8.1
CCOC(=O)N1C(=O)[C@](CC)(c2ccccc2)N1C(=O)OCC	1.1	56.2*	-8.7	29.6	24.4	41.5	21.0
COc1cc(NC(=O)c2cc3cccc(OC)c3o2)cc(C(=O)Nc2cccc(C(F)(F)F)c2)c1	-27.4	61.7*	15.7	5.7	56.9*	40.9	69.8*
CSc1nc(N)nc(SCC(=O)Nc2ccc(Cl)cc2)c1C#N	-17.0	-0.5	26.1	-145.3	13.7	-96.5	.
O=C(CSCC(=O)N1CCCCC1)Nc1nc(-c2cccs2)cs1	-13.4	-0.2	7.2	-97.8	7.8	-72.4	.
CC(C)NC(=O)CSc1nnc2sc3ccccc3n12	8.4	1.3	-8.2	-86.3	-16.7	-38.1	.
Cc1nc(N2CCC(C(N)=O)CC2)c2c(-c3cccs3)csc2n1	-15.9	66.7*	22.1	23.9	34.4	18.1	68.2*
SMILES	KKLEB tox	CF NFkB inh	TROY signal inh	HIF-2a block	TWEAK Fn14 block	Peg3 promoter	CF NFkB conf
COC(=O)[C@@]1(Cc2ccc(F)cc2)[C@H]2c3cc(C(=O)N(C)C)n(CCF)c3C[C@H]2CN1C(=O)c1ccccc1	.	.	2.3	19.2	5.8	.	.
C/C(CC(=O)Nc1ccccn1)=N\NC(=O)c1ccc2ccccc2c1	6.1	3.3	-35.5	-86.6	-11.7	-59.4	.
O=C(Nc1cccc(NC(=O)c2cccc([N+](=O)[O-])c2)n1)c1cccc([N+](=O)[O-])c1	-17.7	25.9	23.8	-7.0	-8.8	2.8	.
C[C@@H](NC(=O)c1coc(=O)c(Br)c1)c1ccccc1	-5.7	73.8*	9.3	9.8	87.4*	98.9*	60.1*
CCCc1[nH]nc2c1C(c1ccsc1)C(C#N)=C(N)O2 (configuration not stated)	12.1	4.1	43.8	18.7	45.3	-8.6	.
CN1C(=O)N(C)C2(c3ccccc3)N(C(C)(C)C)C(=O)NC12c1ccccc1 (configuration not stated)	0.8	13.5	16.1	21.4	-12.5	-73.0	.
Nc1ncnc(NC2CCS(=O)(=O)C2)c1[N+](=O)[O-] (configuration not stated)	-5.8	52.0*	18.5	10.9	20.4	-24.6	35.1
COc1cc(CCc2ccccc2)c(C(=O)O)c(O)c1C/C=C(/C)CCC=C(C)C	-19.0	60.1*	42.0	-1.4	43.6	56.9*	71.3*
CCc1nc2ccc(C(=O)Nc3cccc(OCC(=O)N(C)C)c3)cn2c1N(C)Cc1cc2ccccc2s1	-10.2	52.6*	45.0	-18.5	35.4	72.8*	13.6
O=C(COC(=O)C1CC1)Nc1ccc(Cl)cn1	-4.7	4.1	-5.1	13.1	9.4	-7.6	.
CC(=O)Nc1ccc(NC(=O)c2cc([N+](=O)[O-])cc([N+](=O)[O-])c2)cc1	-23.9	-12.3	-2.6	6.3	-21.8	-7.2	.
O=C(NNc1ccccc1Br)C(O)(c1cccc(C(F)(F)F)c1)c1cccc(C(F)(F)F)c1	-47.1	56.9*	57.4*	24.2	72.7*	53.8*	83.1*
O=C(Nc1ccccc1)c1ccc(-c2ccccc2)s1	9.9	-33.8	-27.0	-309.8	-8.1	-341.2	.
O=C1N(c2ccccc2C(F)(F)F)O[C@@]1(c1ccccc1)C1CCCCC1	-15.3	65.3*	-6.0	2.9	10.8	56.9*	60.4*
Nc1ncnc2c1ncn2[C@@H]1O[C@H](CO)C[C@H]1O	-0.6	5.6	12.6	-1.6	-4.8	2.6	.
